Only some compounds are listed: those with a hit (about 3.2% of all), similar ones and a draw of the others.
DNA Pol III inh = blocks replication by bacterial DNA polymerase III holoenzyme. reconstituted DNA polymerase III holoenzyme replication, biochemical. Potency, µM (highest dose often 57.1 µM), for inactives: at the top dose activity change, negative = inhibition. 71,000 tested, 0.25% active. AID 603; also: potency is read from the fitted curve at half-maximal effect; % is scaled to controls: 0 for no effect and ±100 for the full control effect
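Reconstituted *E. coli* holoenzyme (0.35 nM Pol III, 1 nM beta, 154 nM SSB, 2 nM primase) was preincubated with compound for 15 min at RT. Synthesis on 1.4 nM ssM13Gori ran 35 min, then was stopped with PicoGreen/EDTA and read as dsDNA fluorescence.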
15-hLO inh = 15-hLO (ALOX15) enzyme inhibition; P16050; purified 15hLO-1, xylenol orange hydroperoxide absorbance; Potency, µM (series often up to 57.1 µM), for the others: top-dose activity change, negative = inhibition, actives largely listed as inhibitors; 74,000 tested, 1.4% active; AID 887; also: potency is read from the fitted curve at half-maximal effect; % is scaled to controls: 0 for no effect and ±100 for the full control effect; nearly all actives have a fitted effect of over 55% in size
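40 nM 15hLO-1 + cpd, 15 min RT; start w/ 50 uM AA (final), 6 min RT; stop/detect w/ 200 uM XO + 300 uM Fe(II) in 50 mM H2SO4, 30 min; A573/A405. Buffer 25 mM Hepes pH 7.5, 0.01% Triton X-100. No-enzyme wells as negative control.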
UbGFP stabilizer = inhibits proteasome, raising ubiquitin-GFP reporter fluorescence; Ubiquitin-GFP reporter cells, proteasome inhibition, GFP fluorescence; response scale: untreated = 0%, 10 µM MG-132 = 100%; Potency, µM (top dose mostly 45.9 µM), without a hit: at the top dose activation (GFP accumulation), usual class: activators; AID 526; 67,000 tested, under 10 active; active = well fitted activation curve with a large enough effect, not every such curve was filed as active; inconclusive = small, poorly fitted or top-dose-only effect, or another doubt; inactive = no such curve, though single readings can be large or run the other way; also: potency is read from the fitted curve at half-maximal effect
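Proteasome blockade was scored as a rise in GFP-expressing U2OS cells carrying a ubiquitin(G76V)-GFP construct, imaged after 4 hr compound treatment at 37 °C across a 46 uM–2.9 nM series.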
HBB splicing = alters splicing of the hemoglobin beta chain | 65,000 tested, 0.06% active | HBB splicing reporter cell assay, activation; EGFP reporter with mutant IVS2-654 intron; response scale: normalised to 500 nM splice-correcting PNA | Potency, µM (titrated, usually from 46.1 µM), for inactives: top-dose activation, hits mostly activators; also: potency is read from the fitted curve at half-maximal effect; 0% is about no effect
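Compounds were applied for 2 days to HeLa EGFP-654 cells, 500/well in Optimem with 2% FCS. The reporter's EGFP is disrupted by mis-splicing of beta-globin intron IVS2-654. Readout: summed well GFP fluorescence from 488 nm laser scanning; reference was 500 nM antisense […] 654 PNA.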
GFP derepression = derepresses silenced GFP locus in mouse C127i cells. mouse C127i GFP locus derepression, cytometry, 30 h. Potency, µM (titrated, usually from 46.1 µM), for the others: top-dose GFP derepression (activation). 68,000 tested, 0.09% active; also: % of control where 0% means no effect
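Derepression screen: silenced CMV-GFP reporter in murine C127i cells, 30 h compound incubation at 37 C, washed cells imaged by laser-scanning cytometer to enumerate GFP-expressing objects of 20 to 120 um.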
Tau filament bind = binds recombinant human tau filaments. recombinant tau filaments, thioflavin S fluorescence, 15 h; filaments grown with octadecylsulfate alongside compound. AID 596. Potency, µM (doses to about 57.1 µM), inactives show at the top dose activity change, negative = inhibition. P10636. 71,000 tested, 2% active;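 also: potency is read from the fitted curve at half-maximal effect; % is scaled to controls: 0 for no effect and ±100 for the full control effect; actives lower thioflavin S fluorescence by blocking filaments or displacing dye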
Target sequence (P10636 whole entry, looked up): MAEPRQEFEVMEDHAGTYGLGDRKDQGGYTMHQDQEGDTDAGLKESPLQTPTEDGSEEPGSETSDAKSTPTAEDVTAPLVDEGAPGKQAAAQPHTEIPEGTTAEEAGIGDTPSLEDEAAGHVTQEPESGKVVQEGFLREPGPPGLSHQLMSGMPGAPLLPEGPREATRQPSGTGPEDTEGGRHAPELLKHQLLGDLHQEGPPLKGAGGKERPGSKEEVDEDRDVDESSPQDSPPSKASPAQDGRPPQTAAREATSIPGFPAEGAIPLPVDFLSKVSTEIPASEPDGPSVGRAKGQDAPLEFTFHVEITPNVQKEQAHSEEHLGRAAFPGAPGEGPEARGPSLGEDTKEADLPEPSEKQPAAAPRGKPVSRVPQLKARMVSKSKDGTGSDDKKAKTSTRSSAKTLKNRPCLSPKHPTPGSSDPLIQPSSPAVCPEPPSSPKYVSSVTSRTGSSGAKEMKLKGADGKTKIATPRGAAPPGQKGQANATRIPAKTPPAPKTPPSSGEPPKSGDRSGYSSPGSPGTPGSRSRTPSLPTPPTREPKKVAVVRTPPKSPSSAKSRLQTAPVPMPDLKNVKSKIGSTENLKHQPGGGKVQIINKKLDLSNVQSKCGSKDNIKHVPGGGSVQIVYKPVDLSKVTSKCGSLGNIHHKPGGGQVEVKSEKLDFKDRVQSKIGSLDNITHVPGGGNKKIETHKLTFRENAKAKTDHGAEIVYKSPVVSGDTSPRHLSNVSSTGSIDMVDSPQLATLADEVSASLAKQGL
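His-tagged recombinant human tau (exons 2, 3 and 10 included), 1 uM, was induced to fibrillize by 30 uM sodium octadecylsulfate with compound present. After 15 h at 37 C, thioflavine S fluorescence (ex 450, em 510 nm) was read.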
* hit, by the source's call; [ ] = another dose, or the depositor's remark. Unless noted, calls follow the shape of the dose curve; as a rule, active = well fitted curve in the direction sought with a large enough effect; inconclusive = small, poorly fitted or top-dose-only effect, or another doubt; inactive = no such curve, though single readings can be large; an effect the other way counts as inactive or inconclusive.

COC(=O)CCCC(=O)O was read as DNA Pol III inh -8%[11.4 µM], 15-hLO inh 28%[11.4 µM], UbGFP stabilizer -5%[9.17 µM], HBB splicing 0%[9.22 µM], GFP derepression -6%[9.22 µM] and Tau filament bind -7%[11.4 µM].
Screening CC(=O)c1cccc(NC(=O)Nc2ccc3c(c2)N(C)C(=O)CS3)c1 returned DNA Pol III inh 0%, 15-hLO inh inconclusive, UbGFP stabilizer 7%, HBB splicing -1%, GFP derepression 0% and Tau filament bind 16µM*.
`CN1CCN(/C=N/c2sc3c(c2C#N)CCCCC3)CC1` gave GFP derepression 5%[20.6 µM].
Screening CC(=O)c1cccc(NC(=O)C2CCN(S(=O)(=O)c3ccc(C)cc3)CC2)c1 returned DNA Pol III inh -5%, 15-hLO inh -1%, UbGFP stabilizer 3%, HBB splicing 0%, GFP derepression -2% and Tau filament bind 5%.
`Cc1ccc(-c2oc3ccccc3c(=O)c2O)cc1` gave DNA Pol III inh -4%, 15-hLO inh -23%, UbGFP stabilizer -3%, HBB splicing 0%, GFP derepression 14% and Tau filament bind 50%.
`COCC(=O)Nc1ccc(N(C)C)cc1` gave DNA Pol III inh -5%, 15-hLO inh -20%, UbGFP stabilizer -5%, HBB splicing 5%, GFP derepression 0% and Tau filament bind -4%.
`CS(=O)(=O)Nc1ccc(Nc2c3ccccc3nc3ccccc23)cc1` gave DNA Pol III inh -8%[11.4 µM], 15-hLO inh 1%[11.4 µM], UbGFP stabilizer -12%[9.17 µM], HBB splicing 2%[9.22 µM], GFP derepression 2%[9.22 µM] and Tau filament bind 1.6µM*.
For Cc1ccc(CNc2ccc(N3CCOCC3)cc2)s1 the results were DNA Pol III inh -5%, 15-hLO inh 16µM*, UbGFP stabilizer 1%, GFP derepression -1% and Tau filament bind -13%.
Screening Cc1[nH]nc(-c2ccc(O)cc2O)c1-c1ccc(Cl)cc1 returned DNA Pol III inh 2%, 15-hLO inh inconclusive, UbGFP stabilizer 4%, HBB splicing -1%[1.84 µM], GFP derepression 0% and Tau filament bind -10%.
`CCN(CC)CCN(Cc1cc2cc3c(cc2[nH]c1=O)OCCO3)C(=O)NC1CCCCC1` gave DNA Pol III inh -5%, 15-hLO inh 0%, UbGFP stabilizer 0%, GFP derepression -1% and Tau filament bind -3%.
Screening Cc1ccccc1-c1cncnc1NCc1cccs1 returned DNA Pol III inh -8%, 15-hLO inh -5%, UbGFP stabilizer -3%, HBB splicing -1%, GFP derepression 0%[9.22 µM] and Tau filament bind 1%.
Screening Cc1ccsc1C1C=C(c2cccc(Br)c2)Nc2ncnn21 (stereo unspecified) returned DNA Pol III inh 3%, 15-hLO inh 16µM*, UbGFP stabilizer 2%, HBB splicing -1%, GFP derepression 0% and Tau filament bind 308%.
CN(C)c1ccc(-c2nc3ccccc3n2C)cc1 was read as DNA Pol III inh -6%, 15-hLO inh 3%, UbGFP stabilizer 6%, HBB splicing -1%, GFP derepression -1% and Tau filament bind -12%.
`c1ccc(-c2cc3c(ccc4nonc43)nn2)cc1` gave DNA Pol III inh 1%[11.4 µM], 15-hLO inh 7%[11.4 µM], UbGFP stabilizer 10%[9.17 µM], HBB splicing -1%[0.0738 µM], GFP derepression -3% and Tau filament bind 3.2µM*.
COc1cc2nc(N3CC=[N+](C(=O)c4ccco4)CC3)nc(N)c2cc1OC was read as DNA Pol III inh 4%, 15-hLO inh 9%, UbGFP stabilizer -2%, HBB splicing 0%, GFP derepression -1% and Tau filament bind 7%.
`Clc1ccc2c(N3CCCC3)ccnc2c1` gave DNA Pol III inh -3%, 15-hLO inh 20µM*, UbGFP stabilizer 5%, HBB splicing 0%, GFP derepression 5% and Tau filament bind 20µM*.
Screening Oc1ccc([C@@H]2CNCc3sccc32)cc1O returned DNA Pol III inh -3%, 15-hLO inh inconclusive, UbGFP stabilizer 5%, HBB splicing 3%, GFP derepression -1% and Tau filament bind 0%.
Screening CCNc1sc(C(=O)c2cccs2)c(N)c1-c1nc2ccccc2s1 returned DNA Pol III inh 2%, 15-hLO inh inconclusive, UbGFP stabilizer -7%, HBB splicing -1%, GFP derepression 0% and Tau filament bind 13µM*.
N#C/C(=C\NC(=S)c1ccncc1)c1nc2ccccc2s1 was read as DNA Pol III inh -1%[11.4 µM], 15-hLO inh -2%[11.4 µM], UbGFP stabilizer 3%[9.17 µM], HBB splicing inconclusive, GFP derepression inconclusive and Tau filament bind 98%[11.4 µM].
Screening c1nc(N2CCCC2)c2[nH]cnc2n1 returned DNA Pol III inh -1%, 15-hLO inh 3%, UbGFP stabilizer 5%, HBB splicing -1%, GFP derepression 2% and Tau filament bind 2%.
For CC(C)C1NC2(C(=O)c3ccccc3C2=O)C2C(=O)N(c3ccc(F)cc3)C(=O)C12 (stereo unspecified) the results were 15-hLO inh -16%.
O=C1c2ccccc2-c2ccc(N=[N+]([O-])c3ccc4c(c3)C(=O)c3ccccc3-4)cc21 was read as DNA Pol III inh -10%[11.4 µM], 15-hLO inh -6%[11.4 µM], UbGFP stabilizer 10%[9.17 µM], HBB splicing 0%[9.22 µM], GFP derepression -3%[9.22 µM] and Tau filament bind 5%[11.4 µM].
For CC(=O)c1c(COC(=O)c2cccnc2)nc2ccccc2[n+]1[O-] the results were DNA Pol III inh -5%, 15-hLO inh 7%, UbGFP stabilizer -2%, HBB splicing 1%[0.369 µM], GFP derepression 0% and Tau filament bind 20µM*.
CN1CCc2c(sc3c2c(=O)n(-c2ccccc2)c2nnc(SCc4ccccc4)n32)C1 was read as GFP derepression -3%[20.6 µM].
For CCN(CC)CCN1C(=O)c2oc3ccccc3c(=O)c2C1c1cccc(Br)c1 (stereo unspecified) the results were DNA Pol III inh -3%, 15-hLO inh 3%, UbGFP stabilizer 0%, HBB splicing -1%[57.5 µM], GFP derepression 4% and Tau filament bind 25µM*.
For CN=C1N[C@H](c2ccccc2)N(c2ccccc2)S1 the results were DNA Pol III inh -4%, 15-hLO inh 0.79µM*, UbGFP stabilizer -5%, GFP derepression 0% and Tau filament bind inconclusive.

Assay outcomes from PubChem BioAssay.
